D2 PAM-1 = human D2 receptor positive allosteric modulation. P14416. AID 624464. potentiation, % (concentration not given with the values). actives 0.23% (n = 360,000). DiscoveRx D2 beta-arrestin cells, luminescence, 90 min; 100% = 57 uM dopamine signal; in the data active = potentiation above about 50%; inconclusive = mostly about 30% to 49%
Target sequence (P14416 whole entry, looked up): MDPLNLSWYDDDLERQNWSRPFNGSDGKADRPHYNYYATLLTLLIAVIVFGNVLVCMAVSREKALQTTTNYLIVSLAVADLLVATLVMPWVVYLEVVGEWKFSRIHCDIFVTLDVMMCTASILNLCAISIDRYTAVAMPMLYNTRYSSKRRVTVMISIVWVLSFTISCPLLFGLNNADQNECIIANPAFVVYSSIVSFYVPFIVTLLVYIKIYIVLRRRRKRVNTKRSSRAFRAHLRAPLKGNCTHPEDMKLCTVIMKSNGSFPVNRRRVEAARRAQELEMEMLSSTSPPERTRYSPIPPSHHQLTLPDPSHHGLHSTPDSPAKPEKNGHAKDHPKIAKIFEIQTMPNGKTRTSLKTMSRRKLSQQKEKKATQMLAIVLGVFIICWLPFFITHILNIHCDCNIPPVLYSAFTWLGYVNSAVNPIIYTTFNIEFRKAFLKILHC
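PathHunter beta-arrestin assay in DiscoveRx D2 cells. Compounds were added with an EC20 of dopamine (50 nM final) for 90 min at 37 deg C. Luminescence was read 1 h after detection reagent, with 57 uM dopamine as the EC100 control.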
D2 PAM-2 = positively modulates the human D2 dopamine receptor allosterically; P14416; HEK293 T-REx D2, calcium flux, EC20 dopamine potentiation; potentiation, % at 10 µM; actives 0.34% (n = 340,000); AID 485347;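 active = potentiation over 3 SD above the plate norm, cut at about 30% in these data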; note: 0% is about no effect
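Primary screen. Calcium kinetics in induced HEK293 T-REx D2 cells: compound pre-addition 180 s, EC20 dopamine, 180 s more.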
D2 ag-1 = D2 dopamine receptor (human) agonism; AID 485358; P14416; actives 0.53% (n = 340,000); HEK293 T-REx D2 cells, calcium flux agonist mode; activation, % at 2 µM;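 active = activation over 3 SD above normal in the single-dose calcium agonist read, cut at about 30% in these data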; note: 0% is about no effect
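In this primary screen, compounds producing a positive calcium signal within 180 s of addition to tetracycline-induced, force-coupled HEK293 Trex D2 cells are flagged; cells are dye-loaded with a no-wash calcium kit beforehand.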
Apoferritin bind = candidate novel general anesthetic via apoferritin binding. P02791. apoferritin/1-aminoanthracene competitive binding, fluorescence. Potency, µM (titrated, usually from 77.5 µM), without a hit: top-dose activity change, negative = displacement, hits mostly inhibitors. actives 0.074% (n = 350,000). AID 485281; active = well fitted inhibition curve with a large enough effect; inconclusive = small, poorly fitted or top-dose-only effect; inactive = no such curve, though single readings can be large or run the other way; note: potency is the fitted concentration of half-maximal effect; % is set by controls: 0 for no effect and ±100 for the full control effect; nearly all actives have a fitted effect of over 20% in size
Target sequence (P02791 2-175 limits assumed): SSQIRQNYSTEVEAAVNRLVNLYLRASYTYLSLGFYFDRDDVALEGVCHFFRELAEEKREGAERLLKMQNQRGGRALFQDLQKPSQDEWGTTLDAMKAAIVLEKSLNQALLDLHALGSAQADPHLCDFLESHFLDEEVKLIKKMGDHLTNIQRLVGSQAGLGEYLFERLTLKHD
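Apoferritin-based anesthetic binding model; compound displacement of fluorescent 1-AMA measured as endpoint fluorescence after 10 minutes at room temperature, scaled to free-ligand and complex controls.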
D2 ag-2 = human D2 receptor agonism in beta-arrestin assay | P14416 | DiscoveRx PathHunter D2 beta-arrestin, luminescence, 90 min; 100% = 57 uM dopamine signal | activation, % (no concentration beside the values) | actives 0.084% (n = 360,000); in the data active = activation above about 40%; inconclusive = between about 15% and that limit
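Agonist mode: compounds alone added to overnight-plated D2 PathHunter cells for 90 min at 37 C, with 57 uM final dopamine (EC100) defining full response. Beta-arrestin recruitment detected by chemiluminescent reagent, read after 1 h at ambient temperature.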
D2 antag = D2 dopamine receptor (human) antagonism; HEK293 TREx D2 cells, calcium flux, dopamine EC80; inhibition, % at 10 µM; actives 2% (n = 340,000); AID 485344; in the data active = inhibition above about 30%; inactive = below that, where a call was filed; note: 0% is about no effect
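Inhibition of EC80 dopamine-driven calcium flux, recorded kinetically, defines activity here; cells are a tetracycline-induced HEK293 T-REx line expressing force-coupled D2.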
Active calls of the source: *. Sampled rows, rich in hits. Any-hit rate of the full collection: about 2.5%.

For COc1ccc(C(=O)N2CCC(C(=O)c3c(C)cc(C)cc3C)CC2)cc1 the results were D2 PAM-1 -12, D2 PAM-2 11, D2 ag-1 0, Apoferritin bind 4%, D2 ag-2 0 and D2 antag -21.
For O=C(C1=C[C@@H](c2coc3ccccc3c2=O)C[C@@H](OCCCCO)O1)N1CCOCC1 the results were D2 PAM-1 -9, D2 PAM-2 13, D2 ag-1 0, Apoferritin bind 2%, D2 ag-2 -4 and D2 antag 62*.
O=C(O)c1ccccc1-c1ccc(/C=C/c2cc(C(F)(F)F)[nH]c(=O)n2)o1 was read as D2 PAM-1 0, D2 PAM-2 2, D2 ag-1 45*, Apoferritin bind 518%, D2 ag-2 -3 and D2 antag 16.
For Brc1ccccc1OCCCCCN1CCOCC1 the results were D2 PAM-1 -25, D2 PAM-2 -15, D2 ag-1 0, Apoferritin bind -13%, D2 ag-2 1 and D2 antag 36*.
For CN(C)Cc1c(O)ccc2occ(C(=O)c3ccccc3)c12 the results were D2 PAM-1 -8, D2 PAM-2 54*, D2 ag-1 0, Apoferritin bind -18%, D2 ag-2 2 and D2 antag -25.
For O=C(COC(=O)c1ccc([N+](=O)[O-])o1)NC1CCS(=O)(=O)C1 (configuration not stated) the results were D2 PAM-1 inconclusive, D2 PAM-2 8, D2 ag-1 0, Apoferritin bind -2%, D2 ag-2 6 and D2 antag 33*.
For CCOC(=O)C1CCN(S(=O)(=O)c2cnc[nH]2)CC1 the results were D2 PAM-1 -24, D2 PAM-2 4, D2 ag-1 0, Apoferritin bind -1%, D2 ag-2 -4 and D2 antag 35*.
`COc1ccc(-c2csc(C3=C(O)CN(Cc4ccc(Cl)cc4)C3=N)n2)cc1OC` gave D2 PAM-1 -21, D2 PAM-2 -18, D2 ag-1 1, Apoferritin bind inconclusive, D2 ag-2 1 and D2 antag 74*.
Screening CN1Cc2cccc3c2C(Cc2ccccc2S3)C1 (configuration not stated) returned D2 PAM-1 -34, D2 PAM-2 -25, D2 ag-1 1, Apoferritin bind -4%, D2 ag-2 -2 and D2 antag 48*.
For CSCCC(NS(=O)(=O)c1ccc2[nH]c(=O)c(=O)[nH]c2c1)C(=O)O (configuration not stated) the results were D2 PAM-1 -4, D2 PAM-2 -9, D2 ag-1 -1, Apoferritin bind 1%, D2 ag-2 -1 and D2 antag 36*.
For COC(=O)c1nn(-c2ccccc2)c2nnc(Cc3ccc(C)cc3)c(=O)n12 the results were D2 PAM-1 -7, D2 PAM-2 0, D2 ag-1 0, Apoferritin bind -24%, D2 ag-2 -4 and D2 antag -4.
For COc1cccc(CNC(=O)Cn2nc(-c3ccc(C)cc3)ccc2=O)c1 the results were D2 PAM-2 4, D2 ag-1 1 and Apoferritin bind inconclusive.
Cc1cccc(OCCOCCSc2ncccn2)c1 was read as D2 PAM-1 5, D2 PAM-2 -1, D2 ag-1 0, Apoferritin bind -12%, D2 ag-2 -1 and D2 antag 8.
Screening O=C(CCCSc1nnc(Nc2ccccc2F)s1)N1CCOCC1 returned D2 PAM-1 -36, D2 PAM-2 -4, D2 ag-1 1, Apoferritin bind -3%, D2 ag-2 1 and D2 antag 39*.
Screening Cc1onc(-c2c(Cl)cccc2Cl)c1C(=O)NCCCN1CCOCC1 returned D2 PAM-1 3, D2 PAM-2 -22, D2 ag-1 0, Apoferritin bind -7%, D2 ag-2 -3 and D2 antag 43*.
`CN(C)C=NC(=O)c1cc(C(=O)c2ccccc2Cl)c[nH]1` gave D2 PAM-1 3, D2 PAM-2 -4, D2 ag-1 0, Apoferritin bind -9%, D2 ag-2 -1 and D2 antag 46*.
For C=C(C)CSc1nncn1/N=C/c1ccc(OC)cc1 the results were D2 PAM-1 -1, D2 PAM-2 5, D2 ag-1 0, Apoferritin bind 13µM*, D2 ag-2 -2 and D2 antag 9.
Screening COc1ccc(OC)c(C2/C(=C(\O)c3ccc4c(c3)OCCO4)C(=O)C(=O)N2CC2CCCO2)c1 (configuration not stated) returned D2 PAM-1 12, D2 PAM-2 -8, D2 ag-1 2, Apoferritin bind -7%, D2 ag-2 -2 and D2 antag 11.
Screening CN(C)CCCNC(=S)/N=c1\sccn1Cc1ccccc1Cl returned D2 PAM-1 -11, D2 PAM-2 -40, D2 ag-1 0, Apoferritin bind 3%, D2 ag-2 -2 and D2 antag 90*.
For Nc1nc(N2CCN(C(c3ccccc3)c3ccccc3)CC2)n[nH]1 the results were D2 PAM-1 4, D2 PAM-2 -2, D2 ag-1 0, Apoferritin bind -7%, D2 ag-2 -1 and D2 antag -3.
CCc1ccc(NC(=O)C(=O)NNC(=O)c2ccc(OC)cc2)cc1 was read as D2 PAM-1 -1, D2 PAM-2 -14, D2 ag-1 1, Apoferritin bind 4%, D2 ag-2 -5 and D2 antag 43*.
Screening COc1ccc(C2CC(c3ccc(F)cc3)n3nc(NS(C)(=O)=O)nc3N2)cc1 (configuration not stated) returned D2 PAM-1 -5, D2 PAM-2 -4, D2 ag-1 0, Apoferritin bind 1%, D2 ag-2 2 and D2 antag -10.
For CCN(CC)S(=O)(=O)c1cccc(NC(=O)COC(=O)c2cc(=O)c3ccccc3o2)c1 the results were D2 PAM-1 -14, D2 PAM-2 31*, D2 ag-1 1, Apoferritin bind -12%, D2 ag-2 -1 and D2 antag -5.
Screening Cc1ccc(S(=O)(=O)N(C(=O)c2ccncc2)c2ccc(OC(=O)c3ccncc3)c3ccccc23)c(C)c1 returned D2 PAM-1 90*, Apoferritin bind inconclusive and D2 ag-2 inconclusive.
COc1ccc2c(c1)c(=O)c(S(=O)(=O)c1ccc(Cl)cc1)cn2C was read as D2 PAM-2 9 and Apoferritin bind inconclusive.
For CN1CCN(CCn2c(=S)[nH]c3ccccc3c2=O)CC1 the results were D2 PAM-1 -9, D2 PAM-2 -6, D2 ag-1 0, Apoferritin bind -3%, D2 ag-2 1 and D2 antag -11.
`CC1CCCCN1C(=O)c1cccc(NC(=O)c2ccccc2)c1` (configuration not stated) gave D2 PAM-1 -9, D2 PAM-2 -2, D2 ag-1 -1, Apoferritin bind -16%, D2 ag-2 -4 and D2 antag 37*.

Screening results deposited in PubChem by National Center for Advancing Translational Sciences (NCATS).
